# From ChEMBL document CHEMBL4513216, “Probing the Open Global Health Chemical Diversity Library for Multistage-Active Starting Points for Next-Generation Antimalarials” (ACS Infect Dis, 2020)
# The campaign covered roughly 65,000 compounds. About 2,100 (3.2%) showed an effect of 50% or more. The median lay at about -52%. The sample as a whole holds a higher share of strong results than the screen did.
# Test system: Plasmodium falciparum
# Experiment: Screen against P. falciparum Asexual Blood Stage (ABS), at 5uM
# Type: functional, Dd2
# Settings: tested at 5 uM
row,SMILES,INHIBITION
1,O=C(Nc1cccc(N2CCOCC2)c1)N[C@H](CO)c1ccccc1,-104%
2,Cc1cnn(CCC(=O)N2CCN(C(=O)C(C)C)[C@@H]3CS(=O)(=O)C[C@@H]32)c1,-87.4%
3,CCOC(=O)C1CCN(c2cc(C(=O)N3CCOCC3)nc(C)n2)CC1,-5.84%
4,CN(C)S(=O)(=O)N1CCCC(c2nccnc2-c2cccc(Cl)c2)C1 (configuration not stated),-85.8%
5,CS(=O)(=O)CCNC(=O)Nc1sc2ccccc2c1Cl,-95%
6,COc1ccc(F)cc1-c1ccccc1CC1(C(=O)O)CCOCC1,-130%
7,CN1CCC2(CCCN(S(=O)(=O)c3ccc(-c4cnco4)s3)C2)C1 (configuration not stated),52.1%
8,O=C([C@H]1CCCO1)N1CCC2(CCCN(CCOc3ccccc3)C2)C1 (some centres not stated),-41%
9,Cc1ccoc1C(=O)N1CCCC(c2cc(C(F)(F)F)[nH]n2)C1 (configuration not stated),-127%
10,c1cnn(CCCO[C@@H]2CC[C@H]3[C@H]2OCCN3CC2CC2)c1,-65.8%
11,CCOCCN1CCN(Cc2nc(CC(C)C)no2)CC1,18.6%
12,COc1ccc(F)c(CN2CC(=O)N(c3ccccc3C)CC2C)c1 (configuration not stated),9.59%
13,CC(NC(=O)CN1CCN(c2ccncc2Cl)CC1)c1ccco1 (configuration not stated),-106%
14,CC(=O)N1CCC2(CCCN(C(=O)CCN3CCCCC3)C2)C1 (configuration not stated),-141%
15,CN(Cc1ccco1)[C@@H]1CN(CC2CCOCC2)[C@@H]2CCCO[C@H]12,-0.241%
16,COCC(=O)N1CCC(Oc2cccc(C)c2)CC1,-127%
17,CN1CCC(N(C)C[C@H]2CC[C@@H](Cc3cccc(O)c3)O2)CC1,57.5%
18,COc1ccccc1CN1CCCC2(Cc3ccccc3CNC2=O)C1 (configuration not stated),54.5%
19,CCN1CCN(S(=O)(=O)c2cc(C)c(Cl)cc2Cl)CC1,64.3%
20,c1ccc(Cc2nc(CNC3CCC4(CCNCC4)CC3)no2)cc1,39.2%
21,Cc1nn(C)c(Cl)c1C1CCCN1CC(=O)NC1CCCC1 (configuration not stated),13%
22,Cc1ccccc1CN1CCC2(COCc3cnc(N(C)C)nc32)C1 (configuration not stated),54%

row,SMILES,INHIBITION
1,OC1CCN(c2ccnc(NCCN3CCc4ccccc4C3)n2)C1 (configuration not stated),-46.6%
2,CS(=O)(=O)NCCCN1CCCC1c1ccccc1 (configuration not stated),-93.1%
3,COc1ccccc1C1(CNc2cn[nH]c(=O)c2Cl)CC1,-7.64%
4,O=C(N[C@@H]1CCNC[C@H]1O)c1ccccc1OC(F)(F)C(F)F,-173%
5,O=C(NC1CC1)[C@@H]1CCO[C@@H]2CCN(CC3CCC3)C[C@@H]21,-89.4%
6,COc1ccccc1CN1CC[C@H]2[C@@H](C1)[C@H](c1ccsc1)CN2C(C)=O,29.5%
7,O=C(c1cccnc1)N1CCCC1c1cc[nH]n1 (configuration not stated),-66.5%
8,CC(C)(O)CCc1ccc(C(=O)N2Cc3cnn(CCO)c3C2)cc1,-86.5%
9,Cc1c(C)n(Cc2ccccn2)c2nc3c(c(N)c12)CCCCCC3,60.3%
10,CCn1cc(CNC(=O)CC(C)C)cn1,-153%
11,Cc1cc(N(C)CCN(C)C)n2nc(C)cc2n1,-113%
12,Cc1n[nH]c(C)c1C1COCCN1C(=O)Cc1ccccc1F (configuration not stated),-105%
13,CN(C)CCN(C)c1nc(CCc2ccccc2)nc2c1cnn2C,51.9%
14,OC(CNc1ncnc2c1CCNCC2)C(F)(F)F (configuration not stated),-178%
15,COCc1cc(O)nc(C2CCCN(Cc3ccc(OC)cc3)C2)n1 (configuration not stated),-29.3%
16,CCCNC(c1ccc(F)cc1)c1cccnc1 (configuration not stated),35.6%
17,COc1ccc2ccccc2c1CNCC1CCS(=O)(=O)C1 (configuration not stated),67.4%
18,CN(C)CC(=O)N1CCC2(CCN(Cc3cccc(F)c3)CC2)C1,36.4%
19,Cn1cc(C(NCc2ccc(F)cc2)c2cccc(F)c2)cn1 (configuration not stated),13.6%
20,O=S(=O)(NCCCN1CCCC1)c1cc(F)cc(F)c1,67.4%
21,Cc1c(C(=O)O)cnn1-c1ccc(-c2nc(C(C)(C)C)no2)cn1,-116%
22,COc1cc(CN(C)Cc2cccnc2)c(SC)cc1OC,-61.6%

row,SMILES,INHIBITION
1,Cc1cnc(C(=O)N2CCC3(CCN3Cc3ccc(F)cc3)C2)cn1 (configuration not stated),-60.5%
2,C[C@H](O)CNc1cc(-c2ccncc2)ncn1,-170%
3,Cc1ccccc1-c1cncc(C2CCN(C)CC2)n1,-69.9%
4,NC(=O)C1CCN(c2nc3nccc(-c4ccncc4)c3c(=O)[nH]2)CC1,-23%
5,CCCn1c(NCCc2ccccc2)nc2c(C)nn(C)c2c1=O,-42.9%
6,Cc1occc1C(=O)N1CCCC(c2nncn2C)C1 (configuration not stated),-65.6%
7,c1cnc2ccc(C[C@@H]3CC[C@H](CN4CCCOCC4)O3)cc2c1,57.9%
8,Cc1ccc(C)n1-c1c(C(=O)NCC(C)N(C)C)cnn1C (configuration not stated),-93.5%
9,CCn1cnnc1CNC(=O)NC(C)c1ccccn1 (configuration not stated),-68.5%
10,O=C1CC(c2cccnc2)c2c(sc3c2CCCC3)N1 (configuration not stated),29.8%
11,CCc1cnc(N2CCC3(CCN(Cc4cccc(C)c4)C3=O)C2)nc1 (configuration not stated),44.1%
12,COc1ccc(-n2ccc(CNCc3ccc(OC)c(O)c3)n2)cc1,-17.9%
13,CC(C)c1nc(C2CCCN2Cc2nnc(C3CCC3)o2)no1 (configuration not stated),53.5%
14,O=C(NCc1cccnc1)[C@H]1CC[C@@H]2[C@@H](CCN2c2ncccn2)O1,41.4%
15,COc1ccc(C2=Nn3c(CCCN)nnc3-c3ccccc3C2)cc1,-100%
16,Cc1cc(-c2cccc3c2CCNC3)cnc1-n1cnnc1,-24.9%
17,CN(Cc1ccco1)C[C@H]1OC[C@@H]2CCN(Cc3nccs3)C[C@@H]21,11.4%
18,Cc1cc(-c2cc(S(=O)(=O)N3C[C@H](C4CC4)[C@@H](N)C3)c(C)s2)[nH]n1,62.6%
19,CS(=O)(=O)CCC(=O)Nc1nccn1Cc1ccccc1Cl,-70.9%
20,Cc1cnn(CC2CCN(CC(O)c3ccc(F)cc3)CC2)c1 (configuration not stated),29.3%
21,Cc1cc(Cc2ccccc2F)cc(C2CCCNC2)n1 (configuration not stated),64.8%
22,Cc1cc(CNc2cccc(Cl)c2C)no1,54.3%

row,SMILES,INHIBITION
1,COc1cccc(CNC2CCc3ccc(C)cc32)n1 (configuration not stated),60.8%
2,Cc1ccc(CNCC2CCCN2c2cccnn2)s1 (configuration not stated),46.6%
3,CO[C@@H]1CCN(S(=O)(=O)c2cccs2)[C@H]1Cc1cccnc1,-8.97%
4,Oc1cccc(CNC2CCN(CCc3ccncc3)CC2)c1,-18.8%
5,CCC(CN1CCCC1)NC(=O)C1(c2ccc(F)cc2)CC1 (configuration not stated),59.1%
6,O=C(CC1CC1)N1CCO[C@H]2[C@H](OCCCn3cccn3)CC[C@@H]21,-14.6%
7,CN1CC[C@@H]2[C@@H]1CCN2Cc1ccc2c(c1)OCO2,43%
8,Cc1ccc(OCC(O)CN2CCc3c(ncn3C3CC3)C2)cc1 (configuration not stated),-28.3%
9,Cc1c(Cl)c(CN2CCCC2Cn2cncn2)nc2ccccc12 (configuration not stated),16.2%
10,CCn1ncc(CN2C[C@@H]3CCCN3C[C@@H]2CCSC)c1C,-116%
11,O=C(c1c(F)cc(Br)cc1F)N1CCc2cnccc21,-110%
12,Cc1cc(C(=O)N2CCC(N3CCNC3=O)CC2)nn1C(C)(C)C,-59.8%
13,COc1ccc2c(c1)C(=O)NC1(CC2)CCN(Cc2ccc(F)cc2)C1 (configuration not stated),66.7%
14,CN(Cc1ccco1)C[C@H]1OC[C@@H]2CCN(Cc3ccncc3)C[C@@H]21,2.4%
15,c1cnc(N2CCC3(CCN(CC4CCCC4)CC3)C2)nc1,43.8%
16,c1ccc2c(c1)ccn2CCCNC1CCOC2(CCOCC2)C1 (configuration not stated),61.8%
17,COc1ccc(Oc2ncccc2C(F)(F)F)cc1CN1CCCC1,32.5%
18,Cc1nc(CN2C[C@@H](NS(=O)(=O)N(C)C)[C@H](C(C)C)C2)cs1,19.1%
19,O=C(CCc1ccccc1)NCC1CCN(Cc2cccs2)CC1,-7.73%
20,CCCn1ncc(CN2C[C@@H]3CCCN3C[C@@H]2CCSC)c1C,29.3%
21,CSc1ccc(C(CNC(C)=O)N2CCc3sccc3C2)cc1 (configuration not stated),-77.1%
22,c1cnc(N2CCC3(CCN(CC4CCOC4)CC3)C2)nc1 (configuration not stated),-14.7%

row,SMILES,INHIBITION
1,Cn1cc(N2CC3(CCN(Cc4ccoc4)CC3)OCC2=O)cn1,-50.3%
2,Cc1cc2c(cc1Cl)C=CC1(CCN(CC(=O)N3CCCC3)CC1)O2,59.9%
3,CC1(C)CN(Cc2c[nH]c(CC3CCCC3)n2)CC[C@]1(C)O,-29.5%
4,Cc1ccc(C(=O)N2CC[C@@H]3[C@H]2CCC(=O)N3CCN(C)C)cn1,-2.53%
5,CN(C)C(=O)C1(Oc2ccc(Cl)cc2)CCNCC1,49.2%
6,Cc1nc(COC[C@H]2CCC[C@@]23CN(C(C)C)CCO3)cs1,51.9%
7,CC(C)N1CCCN(c2nc(-c3cccnc3)nc3c2cnn3C)CC1,43.8%
8,Cc1cc(C)n(CC2CCCN2Cc2ncc(C(C)(C)C)o2)n1 (configuration not stated),-80.1%
9,Cc1cnn(CCNCc2ccccc2OCc2ccncc2)c1,40.5%
10,Cc1cn2nc(Sc3nnc(C(C)C)n3C)sc2n1,-104%
11,CN(C)CC1(O)CCCN(C(=O)Cc2ccc(Cl)c(Cl)c2)C1 (configuration not stated),58.9%
12,Clc1cc(NCc2nccs2)nc2[nH]ccc12,-72%
13,CNc1nc(CNC(=O)Nc2cccc(CSC)c2)cs1,28.7%
14,COC(=O)CC1CCCCN1CC(=O)Nc1ccc(F)cc1Cl (configuration not stated),-174%
15,Cc1ccc(-c2cc(CN3CCc4cnc(C)nc4C3)on2)cc1,-29%
16,Cc1c(C)n(Cc2ccncc2)c2nc3c(c(N)c12)CCCC3,-12.1%
17,Cc1c(C)n(CC(O)CN2CCCCCC2)c2c(Cl)cccc12 (configuration not stated),51.6%
18,Cn1cc(C(=O)NCc2cn3c(n2)CN(C2CCOCC2)CC3)cn1,-26.8%
19,COc1ncccc1C(=O)N1CC[C@H]2C[C@H](c3ccncn3)O[C@@H]2C1,-27.7%
